Here are results for one molecule from ChEMBL document CHEMBL1961873, “Compounds: GSK PKIS; Assays: Nanosyn kinase panel” (2012).

For assay [1], the target named is Sphingosine kinase 1 (Homo sapiens) (UniProt Q9NYA1). The conditions noted are these: at 1 µM.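 Also: mean SPHK1 inhibition value reported from the GSK PKIS kinase panel screen.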
Assay [2] deals with T1, Sphingosine kinase 2 (Homo sapiens) (UniProt Q9NRA0).
T1 sequence (whole entry): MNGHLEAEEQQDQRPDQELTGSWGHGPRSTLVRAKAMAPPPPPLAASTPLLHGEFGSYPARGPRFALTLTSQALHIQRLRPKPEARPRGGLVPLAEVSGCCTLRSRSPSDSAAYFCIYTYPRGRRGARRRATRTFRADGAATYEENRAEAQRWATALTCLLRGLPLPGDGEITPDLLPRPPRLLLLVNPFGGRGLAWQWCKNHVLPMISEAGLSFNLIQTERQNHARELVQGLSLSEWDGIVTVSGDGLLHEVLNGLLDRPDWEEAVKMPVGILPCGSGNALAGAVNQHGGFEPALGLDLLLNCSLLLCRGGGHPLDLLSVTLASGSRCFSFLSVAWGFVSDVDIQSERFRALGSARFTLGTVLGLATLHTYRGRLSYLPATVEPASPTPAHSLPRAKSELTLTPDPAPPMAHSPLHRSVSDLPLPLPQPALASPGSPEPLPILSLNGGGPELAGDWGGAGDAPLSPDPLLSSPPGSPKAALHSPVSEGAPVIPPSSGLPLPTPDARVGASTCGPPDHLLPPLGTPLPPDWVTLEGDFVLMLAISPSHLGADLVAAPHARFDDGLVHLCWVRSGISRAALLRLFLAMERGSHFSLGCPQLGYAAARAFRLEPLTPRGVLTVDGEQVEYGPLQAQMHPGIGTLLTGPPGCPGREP
As to conditions: at 0.1 µM.

In assay [3] the target is T1, Sphingosine kinase 2 (Homo sapiens). As to conditions: at 1 µM.
The target in assay [4] is Casein kinase II subunit alpha (Homo sapiens) (UniProt P68400). The conditions noted are these: at 0.1 µM.
For assay [5] the target is unchanged. The conditions noted are these: at 1 µM.
In assay [6] the target is T2, Inhibitor of nuclear factor kappa-B kinase subunit alpha (Homo sapiens) (UniProt O15111).
T2 sequence (whole entry): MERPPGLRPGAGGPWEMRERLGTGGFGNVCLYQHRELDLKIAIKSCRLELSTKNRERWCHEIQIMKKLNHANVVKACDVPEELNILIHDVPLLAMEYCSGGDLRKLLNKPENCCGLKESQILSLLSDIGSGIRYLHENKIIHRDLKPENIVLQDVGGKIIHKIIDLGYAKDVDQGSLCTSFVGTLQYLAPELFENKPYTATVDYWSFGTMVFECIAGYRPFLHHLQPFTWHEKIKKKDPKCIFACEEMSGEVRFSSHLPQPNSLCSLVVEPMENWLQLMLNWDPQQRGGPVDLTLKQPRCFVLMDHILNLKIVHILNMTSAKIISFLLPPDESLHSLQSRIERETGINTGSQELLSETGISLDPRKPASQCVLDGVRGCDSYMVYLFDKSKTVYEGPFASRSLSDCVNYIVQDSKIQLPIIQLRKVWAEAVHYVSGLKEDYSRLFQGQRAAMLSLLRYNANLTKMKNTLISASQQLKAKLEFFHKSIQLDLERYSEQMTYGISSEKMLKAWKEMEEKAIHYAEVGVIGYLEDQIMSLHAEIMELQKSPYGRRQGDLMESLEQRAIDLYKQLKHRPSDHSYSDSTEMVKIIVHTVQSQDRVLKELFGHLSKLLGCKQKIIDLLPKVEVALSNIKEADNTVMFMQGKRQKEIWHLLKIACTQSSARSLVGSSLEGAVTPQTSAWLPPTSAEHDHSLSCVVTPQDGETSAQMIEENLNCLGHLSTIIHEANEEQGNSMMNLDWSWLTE
As to conditions: at 0.1 µM.

Assay [7] concerns the target T2, Inhibitor of nuclear factor kappa-B kinase subunit alpha (Homo sapiens). As to conditions: at 1 µM.
The target of assay [8] is T3, Inhibitor of nuclear factor kappa-B kinase subunit beta (Homo sapiens) (UniProt O14920).
T3 sequence (whole entry): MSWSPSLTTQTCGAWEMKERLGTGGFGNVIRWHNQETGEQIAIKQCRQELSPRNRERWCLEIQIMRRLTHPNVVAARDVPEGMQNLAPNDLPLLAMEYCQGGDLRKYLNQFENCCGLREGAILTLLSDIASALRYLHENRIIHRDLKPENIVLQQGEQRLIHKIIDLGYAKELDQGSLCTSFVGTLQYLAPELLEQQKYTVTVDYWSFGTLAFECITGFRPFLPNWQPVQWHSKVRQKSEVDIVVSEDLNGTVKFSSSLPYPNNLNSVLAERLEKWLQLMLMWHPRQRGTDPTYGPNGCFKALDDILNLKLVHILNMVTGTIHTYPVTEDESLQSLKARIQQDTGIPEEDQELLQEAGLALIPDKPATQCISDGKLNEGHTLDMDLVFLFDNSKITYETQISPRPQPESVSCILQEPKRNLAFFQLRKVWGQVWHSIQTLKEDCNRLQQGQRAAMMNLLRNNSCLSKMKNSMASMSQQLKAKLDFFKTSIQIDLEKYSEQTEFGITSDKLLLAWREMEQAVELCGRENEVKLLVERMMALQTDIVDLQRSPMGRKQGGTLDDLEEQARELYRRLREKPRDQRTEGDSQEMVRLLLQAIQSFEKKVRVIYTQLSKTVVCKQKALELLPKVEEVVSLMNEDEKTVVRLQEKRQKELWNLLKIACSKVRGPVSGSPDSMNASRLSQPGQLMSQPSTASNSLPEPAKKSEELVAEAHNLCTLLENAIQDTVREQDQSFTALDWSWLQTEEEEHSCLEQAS
The conditions noted are these: at 0.1 µM.

Assay [9] concerns the target T3, Inhibitor of nuclear factor kappa-B kinase subunit beta (Homo sapiens). As to conditions: at 1 µM.
For assay [10], the target named is T4, Inhibitor of nuclear factor kappa-B kinase subunit epsilon (Homo sapiens) (UniProt Q14164).
T4 sequence (whole entry): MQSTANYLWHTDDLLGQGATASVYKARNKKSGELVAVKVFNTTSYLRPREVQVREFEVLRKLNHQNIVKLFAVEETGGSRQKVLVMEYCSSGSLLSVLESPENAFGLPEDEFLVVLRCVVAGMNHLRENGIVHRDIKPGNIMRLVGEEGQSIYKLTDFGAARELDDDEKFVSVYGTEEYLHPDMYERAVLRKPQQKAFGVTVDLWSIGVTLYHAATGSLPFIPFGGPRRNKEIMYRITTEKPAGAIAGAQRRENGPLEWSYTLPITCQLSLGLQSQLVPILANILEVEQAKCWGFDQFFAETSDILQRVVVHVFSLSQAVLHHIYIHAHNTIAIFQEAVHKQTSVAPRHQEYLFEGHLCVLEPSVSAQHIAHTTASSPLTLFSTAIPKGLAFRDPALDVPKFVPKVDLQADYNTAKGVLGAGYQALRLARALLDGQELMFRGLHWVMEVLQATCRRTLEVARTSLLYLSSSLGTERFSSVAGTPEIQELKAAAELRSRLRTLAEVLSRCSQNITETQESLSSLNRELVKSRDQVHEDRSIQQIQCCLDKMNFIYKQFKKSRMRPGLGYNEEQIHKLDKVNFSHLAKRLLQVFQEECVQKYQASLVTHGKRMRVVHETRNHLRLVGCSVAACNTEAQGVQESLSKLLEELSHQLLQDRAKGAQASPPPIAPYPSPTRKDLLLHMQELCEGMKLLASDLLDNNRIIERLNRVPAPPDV
The conditions noted are these: at 0.1 µM.

The target in assay [11] is T4, Inhibitor of nuclear factor kappa-B kinase subunit epsilon (Homo sapiens). The conditions noted are these: at 1 µM.
Assay [12] deals with T5, Serine/threonine-protein kinase Nek1 (Homo sapiens) (UniProt Q96PY6).
T5 sequence (whole entry): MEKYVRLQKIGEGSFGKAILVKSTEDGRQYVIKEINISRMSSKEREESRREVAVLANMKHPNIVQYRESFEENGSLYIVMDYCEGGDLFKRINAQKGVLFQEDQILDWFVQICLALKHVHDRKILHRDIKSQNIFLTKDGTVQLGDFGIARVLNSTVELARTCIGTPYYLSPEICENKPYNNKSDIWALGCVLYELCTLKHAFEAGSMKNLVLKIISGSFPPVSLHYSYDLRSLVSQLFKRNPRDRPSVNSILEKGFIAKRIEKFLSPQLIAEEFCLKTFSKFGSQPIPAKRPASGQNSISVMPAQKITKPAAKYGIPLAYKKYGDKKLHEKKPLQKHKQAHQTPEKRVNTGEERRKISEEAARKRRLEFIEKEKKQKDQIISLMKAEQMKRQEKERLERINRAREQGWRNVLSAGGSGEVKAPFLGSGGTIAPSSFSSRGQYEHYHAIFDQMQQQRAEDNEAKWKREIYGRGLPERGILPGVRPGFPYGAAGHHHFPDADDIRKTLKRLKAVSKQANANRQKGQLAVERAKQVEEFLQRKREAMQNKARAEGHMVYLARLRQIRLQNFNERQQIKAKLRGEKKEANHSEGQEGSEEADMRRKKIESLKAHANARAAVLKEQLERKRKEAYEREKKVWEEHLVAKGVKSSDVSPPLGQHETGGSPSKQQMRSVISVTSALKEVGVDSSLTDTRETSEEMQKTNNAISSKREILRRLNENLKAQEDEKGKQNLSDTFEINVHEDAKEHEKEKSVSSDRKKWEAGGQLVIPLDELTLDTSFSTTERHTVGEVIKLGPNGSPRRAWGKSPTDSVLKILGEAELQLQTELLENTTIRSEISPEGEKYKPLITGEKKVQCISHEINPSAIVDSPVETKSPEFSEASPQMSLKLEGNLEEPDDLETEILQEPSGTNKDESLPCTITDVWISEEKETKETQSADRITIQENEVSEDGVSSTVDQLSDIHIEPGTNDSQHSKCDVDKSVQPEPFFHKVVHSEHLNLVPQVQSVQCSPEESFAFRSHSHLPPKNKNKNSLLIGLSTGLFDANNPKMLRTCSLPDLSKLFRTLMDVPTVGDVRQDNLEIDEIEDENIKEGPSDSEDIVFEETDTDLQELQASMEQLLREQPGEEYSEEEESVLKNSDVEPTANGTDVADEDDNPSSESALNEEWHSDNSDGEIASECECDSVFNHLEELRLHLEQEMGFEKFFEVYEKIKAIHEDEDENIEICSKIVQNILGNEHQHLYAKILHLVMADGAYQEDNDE
As to conditions: at 0.1 µM.

Assay [13] addresses T5, Serine/threonine-protein kinase Nek1 (Homo sapiens). The conditions noted are these: at 1 µM.
Assay [14] addresses T6, Serine/threonine-protein kinase Nek2 (Homo sapiens) (UniProt P51955).
T6 sequence (whole entry): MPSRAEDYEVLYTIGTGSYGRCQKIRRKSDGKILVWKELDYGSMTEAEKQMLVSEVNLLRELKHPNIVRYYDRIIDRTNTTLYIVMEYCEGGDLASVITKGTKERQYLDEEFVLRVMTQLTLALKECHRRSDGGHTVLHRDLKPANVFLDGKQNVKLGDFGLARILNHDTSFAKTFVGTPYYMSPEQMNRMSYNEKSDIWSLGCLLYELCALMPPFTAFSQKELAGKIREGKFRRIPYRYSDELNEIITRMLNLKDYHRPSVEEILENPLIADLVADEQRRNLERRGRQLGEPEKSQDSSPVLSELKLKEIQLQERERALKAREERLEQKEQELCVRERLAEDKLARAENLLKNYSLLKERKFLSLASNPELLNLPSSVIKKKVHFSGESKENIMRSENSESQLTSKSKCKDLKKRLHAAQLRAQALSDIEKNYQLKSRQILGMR
As to conditions: at 0.1 µM.

Assay [15] addresses T6, Serine/threonine-protein kinase Nek2 (Homo sapiens). As to conditions: at 1 µM.
Assay [16] concerns the target Serine/threonine-protein kinase Nek6 (Homo sapiens) (UniProt Q9HC98). As to conditions: at 0.1 µM.
The target is the same in assay [17]. As to conditions: at 1 µM.
Assay [18] concerns the target Serine/threonine-protein kinase Nek7 (Homo sapiens) (UniProt Q8TDX7). The conditions noted are these: at 0.1 µM.
For assay [19] the target is unchanged. The conditions noted are these: at 1 µM.
For assay [20], the target named is T7, Serine/threonine-protein kinase Nek9 (Homo sapiens) (UniProt Q8TD19).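 Also: reported value is the mean percent inhibition of NEK9.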
T7 sequence (whole entry): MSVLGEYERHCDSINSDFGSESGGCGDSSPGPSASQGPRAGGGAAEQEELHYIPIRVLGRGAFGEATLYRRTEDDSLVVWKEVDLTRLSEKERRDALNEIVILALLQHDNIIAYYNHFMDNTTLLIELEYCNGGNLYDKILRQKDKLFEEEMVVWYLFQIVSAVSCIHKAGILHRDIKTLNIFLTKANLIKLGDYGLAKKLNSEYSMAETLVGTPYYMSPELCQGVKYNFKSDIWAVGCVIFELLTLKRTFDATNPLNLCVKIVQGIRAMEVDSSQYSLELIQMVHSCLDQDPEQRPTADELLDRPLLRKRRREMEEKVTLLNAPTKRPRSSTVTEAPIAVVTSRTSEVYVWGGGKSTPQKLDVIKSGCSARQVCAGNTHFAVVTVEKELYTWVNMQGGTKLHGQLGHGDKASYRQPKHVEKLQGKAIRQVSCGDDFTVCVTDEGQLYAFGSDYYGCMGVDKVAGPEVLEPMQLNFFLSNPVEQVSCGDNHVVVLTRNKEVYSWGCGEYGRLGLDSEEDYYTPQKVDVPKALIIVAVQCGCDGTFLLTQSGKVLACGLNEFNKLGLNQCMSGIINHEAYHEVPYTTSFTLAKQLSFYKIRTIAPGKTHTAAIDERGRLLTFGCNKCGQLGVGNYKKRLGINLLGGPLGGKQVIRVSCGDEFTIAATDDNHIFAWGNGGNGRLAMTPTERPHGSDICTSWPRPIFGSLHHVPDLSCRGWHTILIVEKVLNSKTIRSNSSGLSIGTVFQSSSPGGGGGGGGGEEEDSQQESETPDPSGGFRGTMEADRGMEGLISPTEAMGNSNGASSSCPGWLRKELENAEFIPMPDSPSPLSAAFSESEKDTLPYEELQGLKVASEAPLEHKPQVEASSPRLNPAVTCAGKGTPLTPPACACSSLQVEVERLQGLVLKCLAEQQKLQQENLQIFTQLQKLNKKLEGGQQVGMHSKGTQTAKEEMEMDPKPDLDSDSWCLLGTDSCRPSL
As to conditions: at 0.1 µM.

Chain of Serine/threonine-protein kinase Nek7 (Homo sapiens) (Q8TDX7 whole entry, looked up): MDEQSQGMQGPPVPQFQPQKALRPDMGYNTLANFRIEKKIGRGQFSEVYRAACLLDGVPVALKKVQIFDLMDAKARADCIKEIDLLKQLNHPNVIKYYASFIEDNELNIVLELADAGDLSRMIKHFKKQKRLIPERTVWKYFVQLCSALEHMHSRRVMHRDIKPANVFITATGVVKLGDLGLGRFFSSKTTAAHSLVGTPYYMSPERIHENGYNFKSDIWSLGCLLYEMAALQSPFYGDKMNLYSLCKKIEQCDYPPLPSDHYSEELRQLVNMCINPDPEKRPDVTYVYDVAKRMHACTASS
Chain of Serine/threonine-protein kinase Nek6 (Homo sapiens) (Q9HC98 whole entry): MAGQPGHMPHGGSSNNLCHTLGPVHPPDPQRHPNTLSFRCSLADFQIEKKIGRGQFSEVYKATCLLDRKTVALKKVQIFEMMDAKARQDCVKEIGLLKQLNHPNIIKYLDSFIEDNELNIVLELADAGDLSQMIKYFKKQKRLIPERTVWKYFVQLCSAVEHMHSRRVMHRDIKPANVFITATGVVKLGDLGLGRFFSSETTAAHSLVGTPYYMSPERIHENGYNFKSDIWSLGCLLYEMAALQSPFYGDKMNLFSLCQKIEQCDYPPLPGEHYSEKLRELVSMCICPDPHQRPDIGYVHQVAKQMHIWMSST
Chain of Casein kinase II subunit alpha (Homo sapiens) (P68400 whole entry, looked up): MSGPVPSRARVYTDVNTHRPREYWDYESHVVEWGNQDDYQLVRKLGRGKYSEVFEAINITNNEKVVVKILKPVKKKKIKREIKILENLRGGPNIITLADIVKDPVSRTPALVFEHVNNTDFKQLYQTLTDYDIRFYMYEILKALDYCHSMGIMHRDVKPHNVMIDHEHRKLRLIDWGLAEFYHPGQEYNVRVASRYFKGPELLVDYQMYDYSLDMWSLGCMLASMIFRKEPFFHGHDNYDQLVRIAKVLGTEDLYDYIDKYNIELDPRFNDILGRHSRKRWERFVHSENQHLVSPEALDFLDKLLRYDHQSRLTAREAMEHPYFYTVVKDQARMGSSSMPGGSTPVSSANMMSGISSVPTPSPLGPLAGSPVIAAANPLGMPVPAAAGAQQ
Chain of Sphingosine kinase 1 (Homo sapiens) (Q9NYA1 whole entry): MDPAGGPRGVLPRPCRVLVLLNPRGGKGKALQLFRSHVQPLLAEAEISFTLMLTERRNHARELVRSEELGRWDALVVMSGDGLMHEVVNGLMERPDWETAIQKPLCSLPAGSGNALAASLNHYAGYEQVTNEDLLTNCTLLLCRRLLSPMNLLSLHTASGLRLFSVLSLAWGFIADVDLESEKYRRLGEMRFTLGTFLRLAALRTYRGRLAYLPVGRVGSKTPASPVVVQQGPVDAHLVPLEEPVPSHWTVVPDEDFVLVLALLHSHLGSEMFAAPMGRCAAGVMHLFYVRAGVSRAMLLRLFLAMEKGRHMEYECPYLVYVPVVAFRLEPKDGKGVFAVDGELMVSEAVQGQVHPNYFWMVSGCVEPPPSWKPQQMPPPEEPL

In the case of `CC(C)COC(=O)c1ccc2c(c1)/C(=C/Nc1ccc(S(N)(=O)=O)cc1)C(=O)N2`, the inhibition was 1.92% in [1]; -0.06% in assay [2]; -0.44% in assay [3]; 7.86% in assay [4]; 47.2% in assay [5]; -1.06% in [6]. For the same molecule, the inhibition in [7] was 3.25%; in [8], -0.4%; in [9], 6.93%; in assay [10], 46.2%; in [11], 93.4%; in assay [12], -1.61%. For the same molecule, the inhibition in assay [13] was 2.33%; in assay [14], -0.98%; in assay [15] it was 0.66%; in assay [16], -0.45%; in assay [17], 9.49%; in [18], 0.03%. In addition, the figures for the inhibition in assay [19] and in [20] were 0.46% and -3.08%, respectively.
